SMILES strings stand for the structures. In all, about 360,000 compounds went through this assay and about 3,500 (0.97%) were called active. Many of the other results were omitted from the sample, so actives are more common in it than they were. A number with no mark means an inactive call.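 The calls were made as follows: active = activation above a per-plate cutoff, the mean activation of sample wells on that plate plus 3 SD (cut at about 8% in these data); inactive = the rest.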

Here are results for 91 compounds from PubChem BioAssay AID540308 (The Scripps Research Institute Molecular Screening Center, 2011).

Chain of Melanocortin receptor 4 (Homo sapiens) (P32245 whole entry, looked up): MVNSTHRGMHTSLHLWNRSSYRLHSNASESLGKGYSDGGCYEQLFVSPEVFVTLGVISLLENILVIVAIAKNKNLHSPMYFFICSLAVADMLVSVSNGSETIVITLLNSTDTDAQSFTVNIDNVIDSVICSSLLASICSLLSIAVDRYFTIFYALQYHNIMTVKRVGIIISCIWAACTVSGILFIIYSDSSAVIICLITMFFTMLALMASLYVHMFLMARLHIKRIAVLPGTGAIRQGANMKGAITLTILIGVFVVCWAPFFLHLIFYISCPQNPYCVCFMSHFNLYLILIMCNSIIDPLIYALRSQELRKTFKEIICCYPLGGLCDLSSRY

This test concerns the target Melanocortin receptor 4 (Homo sapiens) (UniProt P32245). Put plainly: MC4R agonists recruiting beta-arrestin, primary screen, cell-based, luminescence, agonist arm of biased-ligand search (AID 540308). The conditions noted are these: U2OS MC4R beta-arrestin complementation, at 8.9 µM, active compounds read high, percent of melanotan II response, DMSO zero.
Consider `CCOc1cc(/C=N/NC(=O)OC)ccc1OCCSc1ccc(Cl)cc1`, for which the activation was 4.19%.

For `O=C(NC(c1ccc(Cl)cc1)c1cnccn1)C1CCN(Cc2ccc(Cl)cc2)CC1` (stereo unspecified), the activation was -0.34%.

Consider `CCOC(=O)c1ccc(-c2ccc3ncnc(N(C)Cc4sccc4C)c3c2)o1`, for which the activation is 1.6%.

Regarding `CC(C)Cn1cc(-c2cncc3nccn23)cn1`, the activation was -1.32%.

As to `COC(=O)c1cc(S(=O)(=O)N2CCN(c3cc(C)ccc3C)CC2)c[nH]1`, the activation was 9.07% (active).

Regarding `Cc1ccc(S(=O)(=O)NCCC(=O)Nc2ccc(C)c(Cl)c2)cc1C`, the activation is 10.6% (active).

As to `CCCC(=O)N1CCC1(C)C(=O)NCc1ccc(SC)cc1` (stereo unspecified), the activation was -2.08%.

On to `CC(=O)Oc1ccc(Cn2c(C)c(C(=O)NCc3ccc(C#N)cc3)sc2=O)cc1`, for which the activation is 0.49%.

Take `COc1ccc(S(=O)(=O)NNC(=O)Nc2ccc(C)cc2)c(OC)c1`: the activation is 0.62%.

With `O=C(Nc1nnc(Cc2ccc(Cl)cc2)s1)c1ccncc1`, the activation is -0.7%.

As for `COc1ccc(S(=O)(=O)Nc2ccc3cn[nH]c3c2)cc1[N+](=O)[O-]`, the activation was -0.37%.

In the case of `Cc1ccc(-n2c(C)cc(/C=C(\C#N)C(=O)NCC3CCCO3)c2C)cc1` (stereo unspecified), the activation was -2.19%.

In the case of `O=C(NCc1ccc(F)cc1)c1cc(C2CCCCN2C(=O)c2cccs2)on1` (stereo unspecified), the activation is -0.1%.

Consider `CCOC(=O)/C(C#N)=C/c1ccc(OCC(=O)Nc2ccccc2)c(OC)c1`, for which the activation was 8.67% (active).

`COc1ccc(Cc2nnc(NC(=O)c3ccc(OC)cc3OC)s2)cc1`: the activation was 16.6% (active).

`COc1ccc(CC(=O)Nc2sc(Cc3ccccc3)c(C)c2C(N)=O)cc1`: the activation was 9.06% (active).

With `COc1ccc(Cl)cc1C(=O)Nc1ccc(N(C)C(C)=O)cc1`, the activation is 0.11%.

Turning to `COc1ccc(NC(=O)CCCC2CCCCC2)c(OC)c1`, the activation was -1.23%.

For `O=C(NCc1ccccc1)C1CCCN(S(=O)(=O)c2cccs2)C1` (stereo unspecified), the activation is 1.44%.

As to `COc1ccc(NC(=O)/C(C#N)=C\c2cc(OC)c(OCc3ccc(C(=O)O)cc3)cc2Br)cc1`, the activation is -1.04%.

On to `CC(=O)c1ccc(N2CCN(C(=O)CCNC(=O)Cn3ccc4ccccc4c3=O)CC2)cc1`, for which the activation was 2.35%.

As to `CC1(C(=O)NS(=O)(=O)c2ccccc2)CCN1C(=O)C/C=C/c1ccccc1` (stereo unspecified), the activation was -2.25%.

On to `O=C1CC(NNc2ccccc2)C(=O)N1c1cccc(Cl)c1` (stereo unspecified), for which the activation was 2.47%.

For `COc1ccc(S(=O)(=O)NC(=O)C2(C)CCN2C(=O)COc2ccc(Cl)cc2)cc1` (stereo unspecified), the activation was -1.47%.

On to `COc1cccc(C(O)c2ncc(-c3ccc4ccccc4c3)[nH]2)c1` (stereo unspecified), for which the activation is -2.03%.

Turning to `Cc1cc(/C=C(/C#N)C(=O)Nc2ccc(Cl)cc2)c(C)n1-c1cccnc1`, the activation is 11.4% (active).

Turning to `O=c1c2c(-c3ccccc3)ccnc2[nH]n1-c1ccccc1`, the activation was -0.95%.

With `CCCS(=O)(=O)NC(=O)C1(C)CCCN(C(=O)c2cc(C)on2)C1` (stereo unspecified), the activation was 1.12%.

Take `CCc1nc2c(OCCOc3ccccc3)cccn2c1N(C)C(=O)c1ccccc1F`: the activation was -0.99%.

For the compound `CCCNC(=O)C1(C)CCN(C(=O)c2ccccc2OC(F)(F)F)C1` (stereo unspecified), the activation was 0.4%.

Consider `CCOCCC(=O)Nc1ccc2c(c1)c(=O)n(C)n2-c1ccc2ccccc2c1`, for which the activation is -1.1%.

`NC(Cc1ccccc1)c1csc(Nc2cc(Oc3ccccc3)ncn2)n1` (stereo unspecified): the activation is 4.18%.

For `CCNC(=O)C1(C)CCCN(C(=O)c2ccc3ccccc3n2)C1` (stereo unspecified), the activation was -0.3%.

Consider `COC(=O)CSc1nnc(-c2cccnc2)o1`, for which the activation is -1.17%.

On to `COc1cccc(Cn2cc(/C=N/NC(=O)c3cc(O)cc(O)c3)c3ccccc32)c1`, for which the activation is -2.32%.

Regarding `CCOC(=O)c1[nH]cnc1C(=O)Nc1ccccc1C`, the activation was 1%.

Consider `COc1ccc(OCC(=O)NNC(=O)C2CCC2)cc1`, for which the activation was -1.99%.

With `CC(C)c1cc(C(=O)NC2CCCCCC2)c2ccccc2n1`, the activation was -0.07%.

On to `COc1ccc(C2CC(c3cccc(OC)c3)=NN2c2ccc(S(N)(=O)=O)cc2)cc1` (stereo unspecified), for which the activation was -0.4%.

With `COc1cc(/C=C/C(=O)OCC(=O)c2ccccc2)cc(OC)c1OC`, the activation is -2.53%.

Turning to `Cn1cccc1C(=O)NNC(=O)COc1ccc(Br)cc1`, the activation was -1.12%.

On to `CN1CCN(c2ncc3c(n2)CC(c2ccccc2F)CC3=O)CC1` (stereo unspecified), for which the activation is -1.94%.

Take `CCc1nc2ccc(C(=O)Nc3cc(-c4ccccc4)ccc3OC)cn2c1N(CC)CC(=O)N(C)C`: the activation is 1.77%.

`O=C(Nc1ccc(F)cc1)Nc1nnc([C@H]2C[C@H](O)[C@@H](CO)O2)s1`: the activation was 0.21%.

Regarding `CCSc1nnc(-c2cc3c(s2)-c2ccccc2CC3)o1`, the activation was -0.34%.

For the compound `C/C(=N\OCC(=O)Nc1ccc(Br)cc1)c1cccs1`, the activation is -4.16%.

With `CCCNC(=O)c1cc(C2CCCCN2S(=O)(=O)c2ccc(C#N)cc2)on1` (stereo unspecified), the activation is 0.19%.

Consider `COC(=O)c1cc(C(=O)N(Cc2ccccc2)c2ccccn2)cc([N+](=O)[O-])c1`, for which the activation was 2.05%.

Regarding `CC(C)c1ccc(Nc2nnc(SCC(=O)c3nnc(-c4ccccc4)o3)s2)cc1`, the activation is -0.71%.

As to `CCCCOC(=O)c1[nH]c(C)c(C(=O)OC)c1C`, the activation is -0.04%.

Turning to `COc1ccc(NC(=O)C2Cc3c(-c4ccc5c(c4)OCO5)ccnc3O2)cn1` (stereo unspecified), the activation was 2.24%.

Consider `CC(=O)c1ccc(-c2cnc3c(NC=O)cc(-c4cccc(NS(C)(=O)=O)c4)cn23)cc1`, for which the activation was -0.24%.

For the compound `COc1ccc2oc(-c3cccc(NC(=O)CSc4ccc(Cl)cc4)c3)nc2c1`, the activation is 5.84%.

For the compound `COc1ccc(S(=O)(=O)N2CCOC2CNC(=O)C(=O)NCc2ccncc2)cc1C` (stereo unspecified), the activation was 0.29%.

As for `Cc1coc2c(O)cc3c(c12)OC1(N2CCCCC2)C(=O)NCCCC31` (stereo unspecified), the activation is 8.45% (active).

As for `CC1(C(=O)Nc2cccc3cccnc23)CCN1C(=O)CCC1CCCC1` (stereo unspecified), the activation is 0.32%.

For the compound `COc1cccc2sc(N(CCCN(C)C)C(=O)C(c3ccccc3)c3ccccc3)nc12`, the activation was 11.3% (active).

For `O=C(NCc1ccccc1)C1CCCN(c2nc3ccsc3c(=O)s2)C1` (stereo unspecified), the activation is 8.43% (active).

In the case of `CC(=O)Nc1cccc(-c2ccnc3c2CC(C)(C(=O)NCc2ccccc2)O3)c1` (stereo unspecified), the activation is -1.6%.

Turning to `COc1ccc(C(=O)n2nc(-c3ccc(C)cc3)nc2N)cc1OC`, the activation is 15.4% (active).

Take `COc1ccc(C(CCN(Cc2ccc(OC)c(OC)c2)C(=O)CCl)c2ccccc2)cc1` (stereo unspecified): the activation was 22.9% (active).

Take `CCc1nc2ccc(C(=O)NCc3ccc(OC)cc3)cn2c1N(CC)Cc1cccc(Br)c1`: the activation was -1.05%.

For `O=c1[nH]cnc2c1c(-c1ccccc1)cn2-c1ccc(F)cc1`, the activation was 8.69% (active).

For `O=C(NCc1cccnc1)c1cccnc1Sc1ccc(Cl)cc1`, the activation is 1.65%.

On to `Cc1noc(C)c1C(=O)N1CCC1(C)C(=O)NS(=O)(=O)c1ccc(C#N)cc1` (stereo unspecified), for which the activation was -1.23%.

As to `O=C(CCc1ccccc1)Nc1ccnn1C1CCN(Cc2ccc(OCCO)cc2)CC1`, the activation is 1.84%.

On to `CCc1nc2c(OCc3ccc(C(F)(F)F)cc3)cccn2c1N(C)C(=O)CC(C)C`, for which the activation was -1.6%.

With `Cc1ccc(NC(=O)Nc2ccccc2)c(Br)c1`, the activation was 21.9% (active).

On to `Cc1ccc(-c2nn(-c3ccccc3)cc2/C=C2\SC(=S)N(CCCCCC(=O)O)C2=O)o1`, for which the activation was 8.64% (active).

As to `COc1ccc(CCNC(=O)C(Sc2ccccn2)c2ccccc2)cc1OC` (stereo unspecified), the activation is -0.76%.

On to `COc1ccc(-c2cc(NC(C)=O)c3ncc(-c4cc(OC)c(OC)c(OC)c4)n3c2)cn1`, for which the activation is -0.61%.

As to `CC(C)NC(=O)C1(C)CCCCN1Cc1cccc(C(F)(F)F)c1` (stereo unspecified), the activation is 1.6%.

Take `Cc1ccccc1Cn1c(C)c(C(=O)NCc2cccc(C(F)(F)F)c2)sc1=O`: the activation is 2.6%.

As to `CC1(C(=O)NS(=O)(=O)c2cccc(F)c2)CCN1C(=O)Cc1cc(F)ccc1F` (stereo unspecified), the activation was -0.76%.

In the case of `CCOc1ccc(/C=C/C(=O)OCC(=O)c2ccccc2OC)cc1OC`, the activation was 12.9% (active).

For the compound `COc1ccc(CC(N)c2csc(NC(=O)Cc3ccccc3)n2)cc1` (stereo unspecified), the activation was -0.85%.

On to `COc1ccccc1C(=O)COC(=O)COc1ccc(C#N)cc1`, for which the activation was -0.25%.

In the case of `S=C(NCCCc1cnc[nH]1)NCCCN(Cc1ccc(Cl)c(Cl)c1)c1ccc(Br)cn1`, the activation was 17.5% (active).

Regarding `Cc1cc(-c2nc(C)c(-c3nnc(SCC(=O)Nc4ccccc4)n3C)s2)no1`, the activation is -2.39%.

As to `Cc1nc2c(OCc3ccc(Cl)cc3)cccn2c1N(C)Cc1cccs1`, the activation is -2.75%.

As for `COc1ccc(Br)c(Cn2c(C)c(C(=O)NCc3cccs3)sc2=O)c1`, the activation was 0.68%.

As to `O=C(Nc1ccc2oc(-c3ccccc3F)nc2c1)c1ccco1`, the activation was -1.85%.

Turning to `CCCNC(=O)c1cc(C2CCCCN2C(=O)OC)on1` (stereo unspecified), the activation was -0.19%.

As for `COc1cc(NC(=O)c2[nH]cnc2C(N)=O)cc(C(=O)Nc2cccc(C(F)(F)F)c2)c1`, the activation is 1.84%.

Take `COc1ccc(C(=O)OCC(=O)NCCCc2ccccc2)cc1OC`: the activation was 1.24%.

`CC(=O)Nc1cc(-c2ccc(N3CCN(C)CC3)cc2)cn2c(-c3ccc(F)cc3)cnc12`: the activation was 0.23%.

Consider `CCC(=O)c1cc2c(cc1NC(=O)c1cccs1)OCCO2`, for which the activation is 23.2% (active).

`Cc1cc2c(=O)n(C)c(SCC(=O)c3cc4ccccc4o3)nc2s1`: the activation is -0.92%.

With `CCc1nc2ccc(C(=O)NCCNC(C)=O)cn2c1N(CC)Cc1cccc(Br)c1`, the activation is -0.75%.

`COc1ccc(/C=C2/SC(=O)N(CCCCCC(=O)Nc3ccccc3C(=O)O)C2=S)cc1`: the activation is -0.47%.

`O=C(NCCc1ccc(Cl)cc1Cl)c1cc([N+](=O)[O-])c[nH]c1=O`: the activation was -2.62%.
